# Assays:
# Experiment in all cases: yeast three-hybrid, YBZ-1, SC-Leu-His + 0.5 mM 3-AT, 4 days
# Settings in all cases: tags: N-Gal4 AD-HA kept; label: inside an RPR1-promoter hybrid RNA with tandem MS2 sites; ssRNA
# PUM1 PUF domain R2-RRM = PUM1 PUF domain R2-RRM (Homo sapiens, UniProt Q14671 828-1176, N899R;Y900R;Q903M)
# Outline: (§1)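 Matching RNA elements and Pumilio-1 PUF domain libraries, randomized at the three base-contacting residues of every repeat, were co-expressed from a centromeric plasmid in strain YBZ-1 (LexA–MS2 coat fusion, HIS3 reporter). The repeat regions were PCR-amplified and Illumina-sequenced from cells grown four days on SC-Leu (input) or SC-Leu-His + 0.5 mM 3-AT (selection). The interaction score is the log change in variant frequency from input to selection. It is computed in log2, with a pseudocount of 1 for absent variants.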
# PUM1 PUF domain R2-DFE = PUM1 PUF domain R2-DFE (Homo sapiens, UniProt Q14671 828-1176, N899D;Y900F;Q903E)
# Outline: as §1
# PUM1 PUF domain R4-FNQ = PUM1 PUF domain R4-FNQ (Homo sapiens, UniProt Q14671 828-1176, N971F;H972N)
# Outline: as §1
# PUM1 PUF domain R5-MYW = PUM1 PUF domain R5-MYW (Homo sapiens, UniProt Q14671 828-1176, C1007M;R1008Y;Q1011W)
# Outline: as §1
# PUM1 PUF domain R3-RSY = PUM1 PUF domain R3-RSY (Homo sapiens, UniProt Q14671 828-1176, C935R;R936S;Q939Y)
# Outline: as §1
# PUM1 PUF domain R3-RAL = PUM1 PUF domain R3-RAL (Homo sapiens, UniProt Q14671 828-1176, C935R;R936A;Q939L)
# Outline: as §1
# PUM1 PUF domain R3-VCK = PUM1 PUF domain R3-VCK (Homo sapiens, UniProt Q14671 828-1176, C935V;R936C;Q939K)
# Outline: as §1
# PUM1 PUF domain R7-RRD = PUM1 PUF domain R7-RRD (Homo sapiens, UniProt Q14671 828-1176, S1079R;N1080R;E1083D)
# Outline: as §1
# PUM1 PUF domain R1-RYT = PUM1 PUF domain R1-RYT (Homo sapiens, UniProt Q14671 828-1176, S863R;R864Y;Q867T)
# Outline: as §1
# PUM1 PUF domain R6-FRQ = target: T1, PUM1 PUF domain R6-FRQ (Homo sapiens, UniProt Q14671 828-1176, N1043F;Y1044R)
# T1 sequence: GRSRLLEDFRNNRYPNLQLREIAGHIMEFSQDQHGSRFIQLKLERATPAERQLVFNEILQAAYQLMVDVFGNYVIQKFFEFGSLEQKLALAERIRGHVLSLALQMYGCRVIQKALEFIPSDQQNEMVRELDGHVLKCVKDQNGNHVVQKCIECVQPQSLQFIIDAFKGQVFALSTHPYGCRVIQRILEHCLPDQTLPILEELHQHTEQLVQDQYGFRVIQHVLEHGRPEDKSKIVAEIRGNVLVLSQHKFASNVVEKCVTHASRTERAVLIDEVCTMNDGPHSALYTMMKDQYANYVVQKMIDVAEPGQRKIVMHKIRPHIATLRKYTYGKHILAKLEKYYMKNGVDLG
# Outline: as §1
sequence,measurement,setting,value
GGCUAGAACUAGUGGAUCCCCCGGCGCCCGGCGGCUCGAGCCCGGGUAAGUGUAAAGAGUCUGCAUGCCGCCGGGCGCCAUGCCUGCAGGUCGACUCUAGAAAACAUG,binding signal,PUM1 PUF domain R2-RRM,2.71 log2 enrichment (interaction score)
same,binding signal,PUM1 PUF domain R2-DFE,7.89 log2 enrichment (interaction score)
GGCUAGAACUAGUGGAUCCCCCGGCGCCCGGCGGCUCGAGCCCGGGUAAGUGUAUAUAGUCUGCAUGCCGCCGGGCGCCAUGCCUGCAGGUCGACUCUAGAAAACAUG,binding signal,PUM1 PUF domain R4-FNQ,4.16 log2 enrichment (interaction score)
GGCUAGAACUAGUGGAUCCCCCGGCGCCCGGCGGCUCGAGCCCGGGUAAGUGUUAAUAGUCUGCAUGCCGCCGGGCGCCAUGCCUGCAGGUCGACUCUAGAAAACAUG,binding signal,PUM1 PUF domain R5-MYW,3.48 log2 enrichment (interaction score)
GGCUAGAACUAGUGGAUCCCCCGGCGCCCGGCGGCUCGAGCCCGGGUAAGUGUAAUUAGUCUGCAUGCCGCCGGGCGCCAUGCCUGCAGGUCGACUCUAGAAAACAUG,binding signal,PUM1 PUF domain R3-RSY,2.82 log2 enrichment (interaction score)
same,binding signal,PUM1 PUF domain R3-RAL,3.32 log2 enrichment (interaction score)
same,binding signal,PUM1 PUF domain R3-VCK,2.57 log2 enrichment (interaction score)
GGCUAGAACUAGUGGAUCCCCCGGCGCCCGGCGGCUCGAGCCCGGGUAAGUCUAAAUAGUCUGCAUGCCGCCGGGCGCCAUGCCUGCAGGUCGACUCUAGAAAACAUG,binding signal,PUM1 PUF domain R7-RRD,2.84 log2 enrichment (interaction score)
GGCUAGAACUAGUGGAUCCCCCGGCGCCCGGCGGCUCGAGCCCGGGUAAGUUUAAAUAGUCUGCAUGCCGCCGGGCGCCAUGCCUGCAGGUCGACUCUAGAAAACAUG,binding signal,PUM1 PUF domain R7-RRD,4.81 log2 enrichment (interaction score)
GGCUAGAACUAGUGGAUCCCCCGGCGCCCGGCGGCUCGAGCCCGGGUAAGUGUAAAUGGUCUGCAUGCCGCCGGGCGCCAUGCCUGCAGGUCGACUCUAGAAAACAUG,binding signal,PUM1 PUF domain R1-RYT,0.45 log2 enrichment (interaction score)
GGCUAGAACUAGUGGAUCCCCCGGCGCCCGGCGGCUCGAGCCCGGGUAAGUGUAAAUCGUCUGCAUGCCGCCGGGCGCCAUGCCUGCAGGUCGACUCUAGAAAACAUG,binding signal,PUM1 PUF domain R1-RYT,5.12 log2 enrichment (interaction score)
GGCUAGAACUAGUGGAUCCCCCGGCGCCCGGCGGCUCGAGCCCGGGUAAGUGUAAAUAGUCUGCAUGCCGCCGGGCGCCAUGCCUGCAGGUCGACUCUAGAAAACAUG,binding signal,PUM1 PUF domain R6-FRQ,2.83 log2 enrichment (interaction score)
GGCUAGAACUAGUGGAUCCCCCGGCGCCCGGCGGCUCGAGCCCGGGUAAGUGUAAGUAGUCUGCAUGCCGCCGGGCGCCAUGCCUGCAGGUCGACUCUAGAAAACAUG,binding signal,PUM1 PUF domain R3-VCK,1.58 log2 enrichment (interaction score)

# Source: article PMC8384837, “Expanding the binding specificity for RNA recognition by a PUF domain”
